In the supplement of paper PMC10849652:
The full data set covers some 7,900 targets. This sample favours those with a hit. About 0.6% of all pairs of compound and target were hits.

Target: ZYG11B (UniProt Q9C0D3)
Experiment: log2 fold change, soluble protein after heating vs DMSO (PISA); higher = thermal stabilisation; K562 cells, 10 uM, 30 min; active = over 0.2 and 3.5 SD of the protein, either way, in both replicates (recomputed)
Outline: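 Thermal stability values are relative to control samples and come from duplicates. They are expressed as log2 fold changes. For measurement, K562 cells (2×10^6 cells/mL) received 10 μM compound for 30 min, and aliquots were heated for 3 min over 48°C-58°C, pooled, and extracted at 4°C in PBS with 0.5% NP-40. Soluble protein, the supernatant after 21,000xg for 90 min, was quantified by TMTpro 16plex LC-MS/MS with equalised channel sums.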

ZYG11B, sequence (Q9C0D3 whole entry, looked up): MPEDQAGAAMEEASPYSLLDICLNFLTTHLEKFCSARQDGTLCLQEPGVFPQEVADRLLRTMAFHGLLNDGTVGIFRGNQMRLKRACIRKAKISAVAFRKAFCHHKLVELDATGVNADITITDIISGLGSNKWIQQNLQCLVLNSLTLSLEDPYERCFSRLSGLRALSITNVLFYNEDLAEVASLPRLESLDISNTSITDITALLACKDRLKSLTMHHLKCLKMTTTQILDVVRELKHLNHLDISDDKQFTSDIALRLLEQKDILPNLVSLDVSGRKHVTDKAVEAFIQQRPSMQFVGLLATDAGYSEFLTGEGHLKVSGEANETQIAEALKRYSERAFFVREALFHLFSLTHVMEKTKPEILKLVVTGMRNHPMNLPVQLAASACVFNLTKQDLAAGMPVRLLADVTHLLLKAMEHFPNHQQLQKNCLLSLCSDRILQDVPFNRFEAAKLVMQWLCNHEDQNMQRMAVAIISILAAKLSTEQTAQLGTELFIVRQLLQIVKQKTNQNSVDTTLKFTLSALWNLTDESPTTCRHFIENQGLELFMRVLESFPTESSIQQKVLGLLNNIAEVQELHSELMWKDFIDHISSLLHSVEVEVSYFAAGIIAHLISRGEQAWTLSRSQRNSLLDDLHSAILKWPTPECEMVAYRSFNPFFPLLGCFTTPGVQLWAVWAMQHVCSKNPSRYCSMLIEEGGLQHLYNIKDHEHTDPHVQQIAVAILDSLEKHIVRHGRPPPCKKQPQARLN

log2 fold change, inactive:
C=CC(=O)N1CCC[C@@H](n2nc(-c3ccc(Oc4ccccc4)cc3)c3c(N)ncnc32)C1 [ibrutinib] 0.022, Cc1ncc(-c2ccnc(Nc3ccc(S(C)(=O)=O)cc3)n2)n1C(C)C 0.037, Cn1c2cc(S(C)=O)sc2c2cnn(Cc3cccc(N)c3)c(=O)c21 (stereo not given) -0.053, CO[C@H]1C[C@@H]2CC[C@@H](C)[C@@](O)(O2)C(=O)C(=O)N2CCCC[C@H]2C(=O)O[C@H]([C@H](C)C[C@@H]2CC[C@H](n3cnnn3)[C@H](OC)C2)CC(=O)[C@H](C)/C=C(\C)[C@@H](O)[C@@H](OC)C(=O)[C@H](C)C[C@H](C)/C=C/C=C/C=C/1C [zotarolimus] 0.024, COc1cc(C(=O)O)ccc1NC(=O)[C@@H]1N[C@@H](CC(C)(C)C)[C@](C#N)(c2ccc(Cl)cc2F)[C@H]1c1cccc(Cl)c1F [idasanutlin] 0.01, Cc1nc(Nc2ncc(C(=O)Nc3c(C)cccc3Cl)s2)cc(N2CCN(CCO)CC2)n1 [dasatinib] -0.017, Cc1cc(SCc2sc(-c3ccc(C(F)(F)F)cc3)nc2C)ccc1OCC(=O)O -0.133, NC(=O)Nc1cc(-c2cccc(F)c2)sc1C(=O)N[C@H]1CCCNC1 -0.033, CC[C@H](C)[C@H](NC(=O)[C@H]([C@@H](C)CC)N(C)C(C)=O)C(=O)N[C@H](C(=O)N[C@@H](CC(C)C)C(=O)[C@@]1(C)CO1)[C@@H](C)O [epoxomicin] 0.123, c1cc(OCCN2CCCCC2)cc(-c2n[nH]c3ccc(-c4nnc[nH]4)cc23)c1 0.002, COc1cccc2cc(-c3nc([C@H]4CC[C@H](C(=O)O)CC4)n4ncnc(N)c34)[nH]c12 0.02, O=C(O)c1ccc2c(c1)nc(Nc1cccc(Cl)c1)c1ccncc12 [silmitasertib] 0, Fc1ccc(Cl)cc1-c1nc(Nc2ccncc2)c2nccnc2n1 0.013, CC(C)(C)Cn1c(N)nc2ccc(-c3[nH]c(C(C)(C)C)nc3-c3ccc(F)cc3)nc21 [ralimetinib] -0.046, C[C@@H]1COCCN1c1cc(C2(S(C)(=O)=O)CC2)nc(-c2cccc3[nH]ccc23)n1 -0.008, CCCCN(Cc1ccc(C(=O)NO)cc1)C(=O)Nc1ccccc1 [Nexturastat A] -0.011, O=C(CCCCCCC(=O)Nc1ccccc1)NO [vorinostat] 0.053, CCN(CCCOc1ccc2c(Nc3cc(CC(=O)Nc4cccc(F)c4)[nH]n3)ncnc2c1)CCOP(=O)(O)O [barasertib] 0.044, CNC(=O)c1ccc(Nc2ncc(C(F)(F)F)c(NCc3nccnc3N(C)S(C)(=O)=O)n2)cc1 [defactinib] -0.058, Cc1ccc(Sc2cncc3sc(C(N)=O)cc23)cc1 -0.028, O=C1c2ccccc2-c2n[nH]c3cccc1c23 -0.033, Cc1nc(Nc2n[nH]c3c2CN(C(=O)N[C@H](CN(C)C)c2ccccc2)C3(C)C)c2sccc2n1 0.026, COC(=O)[C@H](CCSC)NC(=O)c1ccc(NC[C@@H](N)CS)cc1-c1ccccc1 0.013, CCN(CC)Cc1ccc2cc(COC(=O)Nc3ccc(C(=O)NO)cc3)ccc2c1 [givinostat] -0.009, CNc1nc(-c2ccc3c(N)n[nH]c3c2)cc(N2C[C@@H](C(=O)NC3CCCCC3)CC[C@H]2C)n1 0.002, CC[C@@H]1C(=O)N(C)c2cnc(Nc3ccc(C(=O)N[C@H]4CC[C@H](N5CCN(CC6CC6)CC5)CC4)cc3OC)nc2N1C(C)C [volasertib] 0.002, Cc1ccc2c(=O)c3ccccc3n(CCCN)c2c1C 0.009, CC(C)(O)CC(=O)NCCn1ccc2ncnc(Nc3ccc(Oc4cccc(C(F)(F)F)c4)c(Cl)c3)c21 -0.017, C/C(=N\NC(=O)c1cccc(S(=O)(=O)N2CCOCC2)c1)c1cc(Cl)ccc1O 0.006, CNC(=O)c1ccccc1Nc1nc(Nc2ccc(N3CCOCC3)cc2OC)ncc1Cl -0.016
